Assay outcomes from PubChem.
USP1-UAF1 inh = inhibitors of human USP1/UAF1 deubiquitinase | recombinant USP1/UAF1, Ub-Rhodamine cleavage fluorescence | hit rate 0.23% among 390,000 | O94782 | Potency, µM (series often up to 57.1 µM), most hits filed as inhibitors | AID 743255; note: nearly all actives have a fitted effect of over 60% in size
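1 nM enzyme complex + cpd, 15 min RT; start with Ub-Rho 150nM final; kinetic fluorescence ex 480/em 540, 6 reads q60 s. Buffer 50mM HEPES pH 7.8, 0.5mM EDTA, 0.1 mg/ml BSA, 1mM TCEP, 0.01% Tween-20.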
PI5P4K alpha inh = PI5P4K alpha (human) kinase inhibition. P48426. PI5P4Kalpha enzyme, ADP-Glo luminescence, 60 min; stronger effect = lower value. max response, %. hit rate 1.2% among 330,000. AID 652105; active = max response of -50% or lower; inconclusive = between -30% and -50%; inactive = -30% or higher; note: value at the top dose of about 77 µM
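Quantitative HTS of the MLSMR library against PI5P4Kalpha with substrate. ATP added last at 5 microM final; room temperature, 60 minutes. Remaining ATP depleted, ADP converted and read as luminescence.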
USP2a inh = USP2a (human) protease inhibition. O75604. USP2 core, Ub-CHOP2 coupled fluorogenic reporter, 485/531. Potency, µM (highest dose often 38.3 µM), hits mostly inhibitors. hit rate 0.01% among 330,000. AID 463254
Target sequence (O75604 whole entry, looked up): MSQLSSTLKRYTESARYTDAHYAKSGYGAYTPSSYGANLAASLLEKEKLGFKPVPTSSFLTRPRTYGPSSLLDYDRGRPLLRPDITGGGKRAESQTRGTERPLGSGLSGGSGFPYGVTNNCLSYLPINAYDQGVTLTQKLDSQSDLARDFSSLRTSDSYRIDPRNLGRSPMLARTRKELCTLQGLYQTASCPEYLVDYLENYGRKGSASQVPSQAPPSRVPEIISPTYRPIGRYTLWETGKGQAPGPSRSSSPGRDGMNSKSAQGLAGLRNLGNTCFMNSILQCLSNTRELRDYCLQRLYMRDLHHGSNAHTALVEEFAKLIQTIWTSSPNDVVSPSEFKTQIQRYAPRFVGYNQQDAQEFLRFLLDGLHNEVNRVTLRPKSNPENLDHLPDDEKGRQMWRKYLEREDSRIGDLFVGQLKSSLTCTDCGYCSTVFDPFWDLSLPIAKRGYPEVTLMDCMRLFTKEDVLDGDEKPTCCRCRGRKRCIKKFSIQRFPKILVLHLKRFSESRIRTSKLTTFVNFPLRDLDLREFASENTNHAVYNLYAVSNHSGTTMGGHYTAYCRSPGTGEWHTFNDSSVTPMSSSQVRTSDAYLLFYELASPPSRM
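Deubiquitinase activity read as fluorescence (485/531 nm) after Ub-CHOP2 cleavage activates the enterokinase reporter on its substrate; USP2 core 10nM, Ub-CHOP2 and substrate 25nM each, 30min compound preincubation then 60min RT; data normalized to NEM, curves fitted.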
WRN helicase inh = blocks human WRN helicase. Q14191. WRN helicase unwinding, fluorescent forked duplex, kinetic. Potency, µM (doses to about 114 µM), usual class: inhibitors. hit rate 0.46% among 360,000. AID 651768; note: nearly all actives have a fitted effect of over 55% in size
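WRN at 20 nM final was preincubated with compound for 15 min at room temperature; reaction started with 100 nM forked duplex oligonucleotide carrying fluorophore and quencher plus 2 mM ATP (final). Unwinding followed kinetically by red fluorescence (ex 525/em 598 nm).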
PLK1 PBD block = blocks phosphopeptide binding to human PLK1 polo-box domain; P53350; hit rate 2.8% among 360,000; Plk1 PBD binding of FITC phosphopeptide, fluorescence polarization; Potency, µM, usual class: inhibitors; AID 720504; note: series mostly up to about 57 µM; nearly all actives have a fitted effect of over 65% in size
Hits are given with their value; - = inactive; ? = inconclusive; . = no result shown; [ ] = dose if it differs, or a comment. Shown are actives, neighbours in structure and some others; about 3.3% of the full set was active somewhere. Unless noted, calls come from the whole dose curve; as a rule, active = well fitted curve in the direction sought with a large enough effect; inconclusive = small, poorly fitted or top-dose-only effect, or another doubt; inactive = no such curve, though single readings can be large; an effect the other way counts as inactive or inconclusive.

SMILES	USP1-UAF1 inh	PI5P4K alpha inh	USP2a inh	WRN helicase inh	PLK1 PBD block
O=Cc1ccc(-c2nc3ccccc3s2)o1	-	-	-	-	-
Cc1cccnc1NC(=O)CNC(=O)c1sc2ccccc2c1Cl	-	-	-	-	-
CCCCN1C(=O)/C(=C/C=C2/CC(C)(C)CN2C)SC1=S	22.4µM	-	?	-	-
Cc1ccc(C(=O)CC(C(=O)O)c2cn(CCC#N)c3ccccc23)cc1 (stereo not given)	-	-	-	-	26.7µM
O=C(NC1CCSC1=O)c1ccc(Oc2cccc(C(F)(F)F)c2)nc1 (stereo not given)	-	-	-	-	21µM
O=Cc1ccc(C(=O)OCC(=O)NCc2ccco2)cc1	-	-53	-	-	-
O=C(CCSc1nnc2ccc3ccccc3n12)Nc1ccc(F)cc1	-	-	-	-	29.9µM
CC(=O)N1CCc2c(sc3nc(SCC(N)=O)n(-c4ccc(F)c(Cl)c4)c(=O)c23)C1	-	.	.	.	.
O=C(CSc1nc2cc(S(=O)(=O)N3CCOCC3)ccc2o1)Nc1c(F)cccc1F	-	-	-	-	2.67µM
COC(=O)CSc1nc(N2CCCCC2)c2c(c1C#N)CCCC2	-	-	-	-	23.8µM
Cc1ccc(CNC(=O)CSc2ncn[nH]2)cc1	-	-	-	-	-
Cc1cccc(OC(=O)c2cccnc2)c1	-	-	-	-	-
C#CCOCCOCCOCCNc1nc(N2CCN(C(=O)Cn3cc(CC(C)O)nn3)CC2)nc(N2CCN(C(=O)[C@H](C)n3cc(CCCN=C(N)N)nn3)CC2)n1 (stereo not given in full)	-	-80	-	-[11.6 µM]	-
Cc1n[nH]c(C)c1S(=O)(=O)N1CCCC(C(=O)N2CCN(c3ccc(Cl)cc3)CC2)C1 (stereo not given)	-	-	-	-	-
CCc1ccc(NC(=O)c2cnn3c(C(F)F)cc(C)nc23)cc1	-	-	-	-	-
COc1ccccc1OCC(=O)N(Cc1ccco1)Cc1ccccc1F	-	.	.	.	.
COc1cc(NS(=O)(=O)c2ccc(Nc3nc(-c4ccccc4)cs3)cc2)nc(OC)n1	-	-	-	-	27µM
COc1cccc(C(=O)NCCCNC(=O)c2cccc(OC)c2)c1	-	-	-	-	-
Cc1ccc(NC(=O)C2=C(c3ccccc3)S(=O)(=O)CCS2(=O)=O)cc1	-	-	-	22µM	6µM
Cc1ccc([C@H]2C(C(=O)O)=CC[C@@H](c3ccc(C(C)C)cc3)N2S(=O)(=O)c2ccc(C)cc2)cc1	-	-	-	-	23.8µM
CC1=C(c2ccccc2)[N+](=O)C2(CCCC2)N1[O-]	-	.	-	-	-
CCOc1cc(CNC(=O)c2ccc(Cn3c(=O)c4cccn4c4cccnc43)cc2)ccc1OC	-	.	.	.	.
O=C(O)c1ccc(Nc2nc(-c3cc4ccccc4oc3=O)cs2)cc1O	-	-79	-	?	24µM
CC(C)(C)N(Cc1ccccc1)C(=O)COC(=O)CSc1ccc([N+](=O)[O-])cc1	-	-	-	-	12µM
Cc1ccccc1N(CC(N)=O)S(C)(=O)=O	-	-	-	-	-
SMILES	USP1-UAF1 inh	PI5P4K alpha inh	USP2a inh	WRN helicase inh	PLK1 PBD block
Oc1cc(CNC2CCCCC2)c(O)cc1CNC1CCCCC1	?	-53	.	-	5.3µM
CCCOc1cccc(C2C(C(=O)c3cc4ccccc4o3)=C(O)C(=O)N2c2cc(C)on2)c1 (stereo not given)	?	-	-	-	27µM
COc1ccccc1CN(C)CC(=O)Nc1cccc2ccccc12	?	-	-	-	-
CCSc1nc2cc(S(=O)(=O)N3CCOCC3)ccc2o1	-	-	-	-	2.99µM
Cc1ccc(CNC(=O)c2ccc3c(c2)N(Cc2ccccc2F)C(=O)c2ccccc2S3(=O)=O)cc1	-	.	.	.	.
CCOc1ccc(CNC(=O)c2ccc(Sc3ccc(C)cc3)c(N)c2)cc1OC	-	.	.	.	.
Cc1csc(Nc2ccc(C(=O)O)cc2)n1	-	-	-	-	-
CC(C)(C)N1NC2(CCCCC2)NC1=S	-	-58.1	-	-	?
N=C1/C(=C/c2coc3ccccc3c2=O)C(=O)N=C2SC(c3ccco3)=NN12	-	-78	-	40µM	?
O=C(Nc1cccnc1)c1cc(-c2ccc(Cl)c(Cl)c2)on1	-	-	-	-	-
Cc1cc2oc(=O)cc(-c3cc4ccccc4o3)c2cc1O	-	-	-	-	-
O=S(=O)(Nc1cccc(Oc2cnccn2)c1)c1ccc(F)cc1	-	-	-	-	-
CC1=C(C(=O)Nc2ccccc2)C(c2cccnc2)n2nc(SCc3ccccc3F)nc2N1 (stereo not given)	-	.	.	.	.
CN(C)C(=O)CSc1nnc([C@H](Cc2ccccc2)NC(=O)OC(C)(C)C)o1	-	-	-	-	27µM
CCCc1cc(C(N)=O)c(NC(=O)C2CCCO2)s1 (stereo not given)	-	.	-	-	10.6µM
CCOc1ccc2nc(NC(=S)NCc3ccccc3)sc2c1	-	.	-	-	26.7µM
CCCCn1c(-c2ccc(OC)cc2)nc2c(=O)n(C)c(=O)[nH]c21	-	?	-	-	?
Cc1cc2oc(=O)cc(C)c2c2occ(-c3ccc(Cl)cc3)c12	-	.	.	.	.
CC12CCC3c4ccc(O)c([N+](=O)[O-])c4CCC3C1CCC2=O (stereo not given)	-	-59	.	-	-
CCNC(=O)CC1C(=O)N(c2ccc(C)cc2)C(=O)N1Cc1ccc(C)cc1 (stereo not given)	-	.	.	.	.
Cc1ccc(Cn2c(=O)c3ccccc3n3c(-c4ccccc4)nnc23)cc1	-	.	.	.	.
O=C(CCCN1C(=O)/C(=C/c2cccs2)SC1=S)Nc1ccccn1	-	-	-	-	19µM
COc1ccc(/C=C2\SC(=O)N(CCC(=O)Nc3ccc(S(=O)(=O)Nc4nccs4)cc3)C2=O)cc1	-	-	?	-	-
Cc1cc(C)n(-c2nc3ccccc3nc2N2CCN(c3cccc(C(F)(F)F)c3)CC2)n1	-	.	.	.	.
CCc1nnc(NC(=O)CSc2nc3[nH]c(=O)cc(O)c3s2)s1	-	-	-	-	-
COc1cccc(N2C(=O)C3CCCN3C2=S)c1 (stereo not given)	-	-	-	-	13.4µM
Cc1nn2c(N)c(C#N)cnc2c1-c1ccccc1	-	-	-	-	-
COc1ccccc1N1CCN(S(=O)(=O)c2c(C(=O)N3CCOCC3)c(C)n(C)c2C)CC1	-	-	-	-	3.4µM
COc1cc(CN2CCN(C(=O)c3ccc(-c4ccccc4)cc3)CC2)cc(OC)c1OC	-	-	-	-	-
